# Test results from PubChem BioAssay (NCATS).
# Inconclusive results are not listed. Where a call stands in place of a potency, no number is given. A number with no mark means an inactive call. Active and inactive are the calls of the source. Calls come from the whole dose curve; as a rule, active = well fitted curve in the direction sought with a large enough effect; inconclusive = small, poorly fitted or top-dose-only effect, or another doubt; inactive = no such curve, though single readings can be large; an effect the other way counts as inactive or inconclusive.
# Tests used:
# [1] = molecular target: Rap guanine nucleotide exchange factor 3 (Homo sapiens) (UniProt O95398); assay: Confirmatory qHTS for antagonist of cAMP-regulated guanine nucleotide exchange factor 3 (EPAC1) (AID 1645880); conditions: EPAC1 Rap1B-BODIPY-GDP exchange, fluorescence; activity, negative = inhibition: at 115 µM (top of the series); note: nearly all actives have a fitted effect of over 55% in size; note: potency is the fitted concentration of half-maximal effect
# In short: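 Nucleotide exchange uses 100 nM EPAC1, 250 nM RAP1B-BODIPY-GDP and 50 uM GDP, with compounds in a concentration-titration series. After 5 min at room temperature, fluorescence (480 nm ex/540 nm em) is read every 5 min for 30 min. Data are normalized to control ATA and DMSO.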
# [2] = molecular target: Rap guanine nucleotide exchange factor 3 (Homo sapiens) (UniProt O95398); assay: Confirmatory qHTS for agonist of cAMP-regulated guanine nucleotide exchange factor 3 (EPAC1) (AID 1645881); note: nearly all actives have a fitted effect of over 75% in size; note: potency is the fitted concentration of half-maximal effect;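 for activation: EPAC1 catalysed release of BODIPY-GDP from Rap1B seen as fluorescence loss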
# [3] = molecular target: Rap guanine nucleotide exchange factor 3 (Homo sapiens) (UniProt O95398); assay: Counterscreen qHTS for antagonist of cAMP-regulated guanine nucleotide exchange factor 3 (EPAC1) (AID 1645888);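 note: fluorescence loss as bound BODIPY-GDP is released from Rap1B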
# In short: (§1)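 Rap1B-BODIPY-GDP 250 nM + GDP 50 uM; cpds 7-pt, final 9.74 nM–152 uM (activator mode) or from 7.32 nM upwards (inhibitor mode); RT; FI 480/540 nm at 5 and 30 min, then ± cAMP, reread.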
# [4] = molecular target: Rap guanine nucleotide exchange factor 3 (Homo sapiens) (UniProt O95398); assay: Counterscreen qHTS for agonist of cAMP-regulated guanine nucleotide exchange factor 3 (EPAC1) (AID 1645889); note: nearly all actives have a fitted effect of over 40% in size; note: potency is the fitted concentration of half-maximal effect
# In short: as §1
# [5] = molecular target: Rap guanine nucleotide exchange factor 4 (Homo sapiens) (UniProt Q8WZA2); assay: Confirmatory qHTS for agonist of cAMP-regulated guanine nucleotide exchange factor 4 (EPAC2) (AID 1645884);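 note: nucleotide exchange releases bodipy-GDP from Rap1 and this lowers its fluorescence; nearly all actives have a fitted effect of over 65% in size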; note: potency is the fitted concentration of half-maximal effect
# [6] = molecular target: Rap guanine nucleotide exchange factor 4 (Homo sapiens) (UniProt Q8WZA2); assay: Confirmatory qHTS for antagonist of cAMP-regulated guanine nucleotide exchange factor 4 (EPAC2) (AID 1645885); note: nearly all actives have a fitted effect of over 25% in size; note: potency is the fitted concentration of half-maximal effect
# Chain of Rap guanine nucleotide exchange factor 3 (Homo sapiens) (O95398 whole entry, looked up): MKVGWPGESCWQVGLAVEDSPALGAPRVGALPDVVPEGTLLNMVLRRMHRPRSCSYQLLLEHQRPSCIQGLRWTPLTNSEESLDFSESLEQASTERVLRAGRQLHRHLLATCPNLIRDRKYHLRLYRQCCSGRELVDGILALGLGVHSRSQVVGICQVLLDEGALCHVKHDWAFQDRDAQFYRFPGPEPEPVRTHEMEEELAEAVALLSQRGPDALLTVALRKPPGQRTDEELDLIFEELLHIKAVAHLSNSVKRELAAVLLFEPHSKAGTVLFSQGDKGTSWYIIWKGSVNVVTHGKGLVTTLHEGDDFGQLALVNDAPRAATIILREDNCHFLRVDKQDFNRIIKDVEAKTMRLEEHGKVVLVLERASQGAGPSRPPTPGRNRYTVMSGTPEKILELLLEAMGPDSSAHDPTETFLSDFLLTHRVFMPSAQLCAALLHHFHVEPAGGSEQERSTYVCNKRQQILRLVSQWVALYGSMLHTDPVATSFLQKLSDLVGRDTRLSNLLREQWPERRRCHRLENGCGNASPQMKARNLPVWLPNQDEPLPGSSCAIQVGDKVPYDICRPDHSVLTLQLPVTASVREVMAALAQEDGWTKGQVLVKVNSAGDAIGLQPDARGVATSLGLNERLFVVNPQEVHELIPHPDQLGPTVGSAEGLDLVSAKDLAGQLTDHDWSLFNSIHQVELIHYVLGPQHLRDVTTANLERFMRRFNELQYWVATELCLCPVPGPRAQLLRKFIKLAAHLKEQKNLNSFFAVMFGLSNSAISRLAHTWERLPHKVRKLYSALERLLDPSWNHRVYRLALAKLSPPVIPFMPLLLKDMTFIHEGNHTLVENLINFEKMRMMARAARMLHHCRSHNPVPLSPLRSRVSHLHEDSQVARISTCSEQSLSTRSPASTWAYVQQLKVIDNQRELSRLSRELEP
# Chain of Rap guanine nucleotide exchange factor 4 (Homo sapiens) (Q8WZA2 whole entry, looked up): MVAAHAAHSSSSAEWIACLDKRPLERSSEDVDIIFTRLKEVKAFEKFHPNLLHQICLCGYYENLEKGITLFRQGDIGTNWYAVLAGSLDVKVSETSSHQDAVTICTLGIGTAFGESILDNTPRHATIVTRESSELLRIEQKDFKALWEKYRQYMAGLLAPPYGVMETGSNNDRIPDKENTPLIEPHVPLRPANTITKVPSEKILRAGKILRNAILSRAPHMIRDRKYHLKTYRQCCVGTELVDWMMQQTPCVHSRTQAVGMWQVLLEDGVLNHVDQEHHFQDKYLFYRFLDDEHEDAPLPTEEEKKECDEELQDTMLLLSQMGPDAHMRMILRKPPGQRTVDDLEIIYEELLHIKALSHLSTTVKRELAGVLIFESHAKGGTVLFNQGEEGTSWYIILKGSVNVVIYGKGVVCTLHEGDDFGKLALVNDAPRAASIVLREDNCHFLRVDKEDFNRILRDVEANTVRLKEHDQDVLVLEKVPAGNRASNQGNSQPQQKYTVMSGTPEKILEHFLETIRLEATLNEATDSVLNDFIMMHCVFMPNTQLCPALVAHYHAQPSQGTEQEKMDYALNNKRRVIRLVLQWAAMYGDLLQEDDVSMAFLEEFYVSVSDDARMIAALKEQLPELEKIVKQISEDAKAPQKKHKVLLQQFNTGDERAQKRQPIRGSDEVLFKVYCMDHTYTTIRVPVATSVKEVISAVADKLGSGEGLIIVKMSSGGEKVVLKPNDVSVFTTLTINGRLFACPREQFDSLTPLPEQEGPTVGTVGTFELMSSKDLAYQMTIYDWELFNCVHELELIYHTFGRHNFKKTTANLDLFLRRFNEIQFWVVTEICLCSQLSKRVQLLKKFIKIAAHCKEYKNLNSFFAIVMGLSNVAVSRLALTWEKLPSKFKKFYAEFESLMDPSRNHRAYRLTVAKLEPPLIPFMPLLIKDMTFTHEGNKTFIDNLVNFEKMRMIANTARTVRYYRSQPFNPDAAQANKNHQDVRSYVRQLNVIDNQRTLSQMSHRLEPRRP
smiles,measurement,setting,value
CC(=O)O[C@H]1c2ccccc2-c2ccccc2[C@@H]1OC(C)=O,Potency,[1],inactive
same,Potency,[2],inactive
same,"activity change, negative = inhibition",[3],-14.6% [at 30.8 µM]
same,activation,[4],8.91% [at 30.8 µM]
Cc1ccc(C2N(c3cccc(Cl)c3)C(=O)N3CCCN23)cc1 (stereo unspecified),Potency,[1],inactive
same,Potency,[2],inactive
same,"activity change, negative = inhibition",[3],-4.78% [at 30.8 µM]
same,activation,[4],3.03% [at 30.8 µM]
COC(=O)c1ccc2nc(-c3ccc(OC)c(OC)c3)c(CC3CCCCC3)n2c1,Potency,[1],inactive
same,Potency,[2],inactive
same,Potency,[3],inactive
same,Potency,[4],inactive
CC(NC(=O)/C(C#N)=C/c1ccc(N2CCOCC2)cc1)c1ccccc1 (stereo unspecified),Potency,[1],inactive
same,Potency,[5],112 µM (active)
same,Potency,[6],inactive
same,Potency,[3],inactive
COC(=O)c1ccc2nc(-c3ccc(F)cc3)c(Cc3ccccc3)n2c1,Potency,[1],inactive
same,Potency,[2],inactive
same,activation,[4],19.8% [at 30.8 µM]
COc1ccc(OC)c(/C=C/c2nc3ccccc3nc2C)c1,Potency,[1],inactive
same,Potency,[5],79.3 µM (active)
same,Potency,[6],inactive
COc1ccc(N2C(=O)[C@H]3CCC=C[C@H]3[C@@H]2c2ccccc2Br)cc1,Potency,[1],inactive
same,Potency,[2],inactive
same,Potency,[4],inactive
Cc1cc2nc3c(=O)n(C)c(=O)n(C)c3nc2cc1N=CN(C)C,Potency,[1],inactive
same,Potency,[2],50.1 µM (active)
same,Potency,[4],44.7 µM (active)
COc1cc(C)c(S(=O)(=O)N2CCCC2)cc1C(C)C,Potency,[1],inactive
same,Potency,[2],inactive
same,activation,[4],14.6% [at 30.8 µM]
CCOc1ccccc1Oc1nc(C)nc2c1oc1ccccc12,Potency,[1],inactive
same,Potency,[5],inactive
same,Potency,[6],inactive
same,Potency,[3],inactive
CN(C)c1ccc(C2C=C(c3ccc(Cl)cc3OC(F)F)Nc3ncnn32)cc1 (stereo unspecified),Potency,[1],inactive
same,activation,[5],"4.39% [at 17.1 µM, percent relative to cAMP agonist control]"
same,Potency,[6],inactive
same,"activity change, negative = inhibition",[3],-14.7% [at 30.8 µM]
O=C(NCc1ccco1)c1ccc(Cn2c(=S)[nH]c3ccccc3c2=O)cc1,Potency,[1],inactive
same,Potency,[5],inactive
same,Potency,[6],953 nM (active)
same,Potency,[3],inactive
CCOC(=O)C1Oc2ccccc2C(c2ccc(C)cc2)=C1C(=O)OC (stereo unspecified),Potency,[1],inactive
same,Potency,[2],inactive
same,Potency,[4],inactive
CN(C)c1ccc(/C=C/C(=O)c2cccc(Br)c2)cc1,Potency,[1],inactive
same,activation,[5],"-16% [at 17.1 µM, percent relative to cAMP agonist control]"
same,Potency,[6],inactive
same,"activity change, negative = inhibition",[3],21.2% [at 30.8 µM]
CC(C)(C)C1CCc2c(sc(NC(=O)CCC(=O)O)c2C(=O)Nc2ccccc2C(F)(F)F)C1 (stereo unspecified),Potency,[1],42.6 µM (active)
same,Potency,[5],inactive
same,Potency,[6],inactive
COC(=O)C1=CC(C(=O)c2cccs2)=NN(c2ccc(OC)cc2)C1C(=O)OC (stereo unspecified),Potency,[1],inactive
same,activation,[5],"9.11% [at 17.1 µM, percent relative to cAMP agonist control]"
same,Potency,[6],inactive
same,"activity change, negative = inhibition",[3],-26% [at 30.8 µM]
O=C(c1cccs1)N(Cc1cccnc1)c1nc2c(Cl)cccc2s1,Potency,[1],inactive
same,Potency,[5],inactive
same,Potency,[6],inactive
same,Potency,[3],inactive
COc1ccc(Cl)cc1NC(=O)CN(C)C(C)C(=O)NC(=O)NC1CCCCC1 (stereo unspecified),Potency,[1],inactive
same,Potency,[5],inactive
same,Potency,[6],inactive
same,Potency,[3],inactive
O=C1OC(c2ccccc2)(c2cc(Br)c(O)c(Br)c2)c2ccccc21 (stereo unspecified),Potency,[1],84.9 µM (active)
same,Potency,[2],inactive
same,Potency,[4],inactive
Fc1cc(F)cc(-c2c(-c3ccccc3)ncc3ccc(F)cc23)c1,Potency,[1],inactive
same,Potency,[2],inactive
same,Potency,[4],inactive
Cc1ccc(S(=O)(=O)C2(C(=O)Nc3ccc(Br)cc3)CC2)cc1,Potency,[1],inactive
same,activation,[5],"6.34% [at 17.1 µM, percent relative to cAMP agonist control]"
same,Potency,[6],inactive
same,"activity change, negative = inhibition",[3],-6.73% [at 30.8 µM]
CCOC(=O)C1=C(C)N=c2s/c(=C\c3cccn3C)c(=O)n2C1c1cccc(OC)c1OC (stereo unspecified),Potency,[1],inactive
same,activation,[5],"19.2% [at 17.1 µM, percent relative to cAMP agonist control]"
same,Potency,[6],inactive
same,"activity change, negative = inhibition",[3],-4.43% [at 30.8 µM]
O=C(O)c1cc(Nc2cc(Cl)c3nonc3c2[N+](=O)[O-])ccc1O,Potency,[1],9.53 µM (active)
same,Potency,[2],inactive
same,Potency,[4],inactive
COc1ccccc1-c1oc2ccccc2c1-c1ccc2c(c1)OCO2,Potency,[1],inactive
same,Potency,[2],inactive
same,Potency,[4],inactive
Cc1ccc2nc(/C(C#N)=C\c3ccc(N4CCOCC4)o3)[nH]c2c1,Potency,[1],inactive
same,activation,[5],"11.1% [at 17.1 µM, percent relative to cAMP agonist control]"
same,Potency,[6],inactive
same,"activity change, negative = inhibition",[3],15.8% [at 30.8 µM]
O=S1(=O)NC(c2ccccc2)CC(CC2CCCCC2)O1 (stereo unspecified),Potency,[1],inactive
same,activation,[5],"26.6% [at 17.1 µM, percent relative to cAMP agonist control]"
same,Potency,[6],inactive
same,"activity change, negative = inhibition",[3],-0.437% [at 30.8 µM]
O=C(CSc1nc2ccccc2o1)NCc1ccc2c(c1)OCO2,Potency,[1],inactive
same,Potency,[5],inactive
COc1ccc(OC)c(/C=C2\SC(=S)N(Cc3cccnc3)C2=O)c1,Potency,[1],inactive
same,activation,[5],"3.3% [at 17.1 µM, percent relative to cAMP agonist control]"
same,Potency,[6],inactive
same,"activity change, negative = inhibition",[3],-3.11% [at 30.8 µM]
Cc1cccc(-n2c(N)c(-c3nc4ccccc4n3C)c3nc4ccccc4nc32)c1,Potency,[1],inactive
same,activation,[5],"17.4% [at 17.1 µM, percent relative to cAMP agonist control]"
same,Potency,[6],inactive
same,"activity change, negative = inhibition",[3],-16.7% [at 30.8 µM]
COc1ccc(S(=O)(=O)N2CCCC2)c2ccccc12,Potency,[1],inactive
same,Potency,[2],inactive
same,activation,[4],9.58% [at 30.8 µM]
O=C(COc1cccc(OC(F)F)c1)Nc1ccc(SC(F)F)cc1,Potency,[1],inactive
same,activation,[5],"9.08% [at 17.1 µM, percent relative to cAMP agonist control]"
same,Potency,[6],inactive
Cn1c(=O)c(C#N)c(-c2ccc(F)cc2)c2cc(C(=O)c3cc(Cl)cc(Cl)c3O)cnc21,Potency,[1],inactive
same,Potency,[5],inactive
